Results on 19 molecules are retold here after PubChem BioAssay.

A number with no mark means an inactive call. For some assays here: Entries with a potency or affinity are not part of this list. Calls of active or inactive are those of the source. Unless noted, no rule for the calls is given here.

Usually inhibition stands for the change of the read-out against control, counted positive when it falls.

Assay [1] is described as follows: antimalarial activity against Dd2 strain (AID 2302;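 active = growth inhibition above 50% at the single 2 µM test dose, taken to imply half-maximal potency below 2 µM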;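 also: 0% = DMSO untreated growth and 100% = chloroquine plus artemisinin killed control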). The note with it: P. falciparum Dd2 in RBCs, LDH growth readout, 72 h; at 2 µM; active compounds read high.
A short description of assay [2]: HepG2 cytotoxicity, primary screen, cytotoxicity control for P. falciparum antimalarial project, cell-based, ATP luminescence (AID 2303;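 active = inhibition above 50%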;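 also: 0% = DMSO wells and 100% = digitonin-killed cells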). The settings on record: HepG2 viability, 24-48 h, at 10 µM, active compounds read high.
Assay [3] has as its target L-lactate dehydrogenase (Plasmodium falciparum (isolate CDC / Honduras)) (UniProt Q27743). The assay is described as follows: PfLDH activity inhibition – cell lysate, 3D7 strain, counter-screen for P. falciparum growth inhibition project (AID 2304).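 Also: 0% = vehicle and 100% = reference inhibitor.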 The note with it: P. falciparum 3D7 crude extract, LDH APAD/NBT absorbance; at 2 µM; active compounds read high. In general terms: A counterscreen serves to expose hits that act by an unwanted route or on another target.

The nature of assay [4]: inhibition of 3D7 malaria parasite growth – strain 3D7 (AID 2306).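 Also: 0% = DMSO wells and 100% = chloroquine plus artemisinin control wells.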 The note with it: P. falciparum 3D7 erythrocytic growth, LDH absorbance, 72 h; at 2 µM; active compounds read high.
Assay [5] concerns the target Calcium-dependent protein kinase 1 (Plasmodium falciparum (isolate 3D7)) (UniProt P62344). As to the kind of experiment: PfCDPK1 kinase inhibitors, biochemical, TCAMS library (AID 1159585; cut-off not given, nearly all actives have IC50 up to about 0.98 µM;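 also: inhibitors leave more ATP so luminescence rises with inhibition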). The settings on record: recombinant PfCDPK1, Kinase-Glo ATP depletion luminescence. (In general: Kinase-Glo measures the ATP left after a reaction by luminescence.)
The target of assay [6] is Plasmodium falciparum protein kinase 6 (PK6, PF3D7_1337100) (UniProt Q8IDW1). The assay is described as follows: PfPK6 kinase inhibitors, biochemical, TCAMS library (AID 1159586). The note with it: recombinant PfPK6, Kinase-Glo ATP depletion luminescence.
For assay [7], the target named is Protein kinase 7 (PK7), Plasmodium falciparum 3D7 (PF3D7_0213400) (UniProt Q7YTF7). As to the kind of experiment: inhibition of Plasmodium PK7 catalytic activity – biochemical, TCAMS antimalarial set, Kinase-Glo luminescence (AID 1159587). The settings on record: recombinant PfPK7, Kinase-Glo ATP depletion luminescence.
For assay [8], the target named is Calcium-dependent protein kinase 4 (Plasmodium falciparum (isolate 3D7)) (UniProt Q8IBS5). As to the kind of experiment: PfCDPK4 kinase inhibitors, biochemical, TCAMS library (AID 1159588; cut-off not given, nearly all actives have IC50 up to about 0.91 µM). The settings on record: recombinant PfCDPK4, Kinase-Glo ATP depletion luminescence.
Chain of Calcium-dependent protein kinase 4 (Plasmodium falciparum (isolate 3D7)) (Q8IBS5 whole entry, looked up): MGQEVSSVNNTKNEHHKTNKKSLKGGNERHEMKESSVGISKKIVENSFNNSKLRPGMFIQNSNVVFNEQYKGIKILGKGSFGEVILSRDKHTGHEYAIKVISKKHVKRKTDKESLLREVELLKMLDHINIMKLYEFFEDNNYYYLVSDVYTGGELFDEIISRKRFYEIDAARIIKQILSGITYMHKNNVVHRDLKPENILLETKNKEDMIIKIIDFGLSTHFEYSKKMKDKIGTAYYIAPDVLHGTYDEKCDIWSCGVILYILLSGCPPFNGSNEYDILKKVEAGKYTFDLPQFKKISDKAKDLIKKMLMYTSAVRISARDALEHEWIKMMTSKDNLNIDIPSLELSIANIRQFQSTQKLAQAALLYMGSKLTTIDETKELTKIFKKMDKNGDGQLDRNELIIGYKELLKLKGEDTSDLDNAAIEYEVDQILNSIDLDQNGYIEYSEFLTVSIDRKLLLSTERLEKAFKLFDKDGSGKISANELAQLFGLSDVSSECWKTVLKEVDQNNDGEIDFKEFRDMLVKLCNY

Chain of Calcium-dependent protein kinase 1 (Plasmodium falciparum (isolate 3D7)) (P62344 whole entry, looked up): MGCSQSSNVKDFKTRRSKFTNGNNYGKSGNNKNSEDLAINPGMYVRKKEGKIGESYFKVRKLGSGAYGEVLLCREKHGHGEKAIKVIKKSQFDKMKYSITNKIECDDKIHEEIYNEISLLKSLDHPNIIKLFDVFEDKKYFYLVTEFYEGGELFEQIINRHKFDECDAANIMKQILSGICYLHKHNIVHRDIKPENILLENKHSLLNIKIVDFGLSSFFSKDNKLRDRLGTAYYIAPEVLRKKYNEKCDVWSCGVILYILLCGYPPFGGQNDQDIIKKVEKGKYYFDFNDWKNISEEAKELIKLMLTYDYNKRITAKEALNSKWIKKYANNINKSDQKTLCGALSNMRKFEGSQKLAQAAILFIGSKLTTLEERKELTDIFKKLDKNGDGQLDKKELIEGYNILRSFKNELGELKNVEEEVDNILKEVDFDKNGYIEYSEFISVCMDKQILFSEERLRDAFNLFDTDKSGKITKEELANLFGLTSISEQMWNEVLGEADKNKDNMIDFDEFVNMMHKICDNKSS
Chain of Plasmodium falciparum protein kinase 6 (PK6, PF3D7_1337100) (Q8IDW1 1-305): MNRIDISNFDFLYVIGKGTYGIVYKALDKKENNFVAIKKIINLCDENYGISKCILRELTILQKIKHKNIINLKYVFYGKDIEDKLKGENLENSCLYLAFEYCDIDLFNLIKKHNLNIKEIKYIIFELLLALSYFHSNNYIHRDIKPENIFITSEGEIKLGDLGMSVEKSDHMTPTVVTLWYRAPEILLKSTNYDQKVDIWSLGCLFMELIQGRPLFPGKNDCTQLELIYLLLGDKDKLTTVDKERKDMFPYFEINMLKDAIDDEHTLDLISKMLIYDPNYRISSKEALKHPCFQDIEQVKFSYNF
Chain of L-lactate dehydrogenase (Plasmodium falciparum (isolate CDC / Honduras)) (Q27743 whole entry, looked up): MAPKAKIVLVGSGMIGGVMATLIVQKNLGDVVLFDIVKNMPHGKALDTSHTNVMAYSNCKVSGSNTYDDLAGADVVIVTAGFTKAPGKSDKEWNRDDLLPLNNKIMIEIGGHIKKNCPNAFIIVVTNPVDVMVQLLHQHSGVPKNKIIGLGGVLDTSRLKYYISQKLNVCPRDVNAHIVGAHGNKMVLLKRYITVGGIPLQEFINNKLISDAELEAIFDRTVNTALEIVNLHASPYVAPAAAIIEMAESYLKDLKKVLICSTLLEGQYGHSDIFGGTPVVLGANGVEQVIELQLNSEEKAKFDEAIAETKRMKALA
Chain of Protein kinase 7 (PK7), Plasmodium falciparum 3D7 (PF3D7_0213400) (Q7YTF7 1-343): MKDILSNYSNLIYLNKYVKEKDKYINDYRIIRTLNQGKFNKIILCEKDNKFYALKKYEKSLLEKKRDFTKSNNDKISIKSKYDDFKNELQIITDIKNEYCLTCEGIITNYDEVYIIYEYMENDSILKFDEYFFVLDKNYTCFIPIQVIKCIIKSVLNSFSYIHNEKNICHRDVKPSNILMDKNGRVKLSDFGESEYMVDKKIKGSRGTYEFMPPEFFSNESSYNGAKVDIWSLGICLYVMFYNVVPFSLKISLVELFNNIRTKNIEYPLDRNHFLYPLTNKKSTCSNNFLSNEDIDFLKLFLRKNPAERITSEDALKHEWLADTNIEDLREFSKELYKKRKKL

As to `COc1ccc2ccccc2c1CNCCCCCCNCc1c(OC)ccc2ccccc12`, the values for the growth inhibition in assay [1] and in assay [4] were 35% and 101% (active), respectively. Also, the values for the inhibition in assay [2] and in assay [3] were 99% (active) and -2%, respectively. For the same molecule, the result in assay [5], in assay [6], in assay [7] and in assay [8] was inactive.

In the case of `O=C(/C=C/c1ccc([N+](=O)[O-])cc1)N1CCC(NS(=O)(=O)c2cccc(C(F)(F)F)c2)CC1`, the growth inhibition is 8% in assay [1] and 94% (active) in assay [4]. Moreover, the inhibition in assay [2] is -2%; in assay [3], -1%. For the same molecule, the result in assay [5], in assay [6], in assay [7] and in assay [8] was inactive.

As to `O=C(Nc1ccc(-c2ccc(CN3CCNCC3)cc2)cc1)c1cccc(Cl)c1`, the results for the growth inhibition in assay [1] and in assay [4] were 16% and 91% (active), respectively. For the same molecule, the inhibition in assay [2] was 58% (active); in assay [3] it was 2%. For the same molecule, the outcome in assay [5], in assay [6], in assay [7] and in assay [8] was inactive.

Take `Fc1ccc(-c2oc(C3CCN(CCc4ccc(-c5nc(=S)o[nH]5)cc4)CC3)nc2COCC(F)(F)F)cc1`: the growth inhibition is 95% (active) in assay [1] and 97% (active) in assay [4]. The results for the inhibition in assay [2] and in assay [3] were 5% and 3%, respectively. Besides, the outcome in assay [5], in assay [6], in assay [7] and in assay [8] was inactive.

`Cc1nnsc1C(=O)Nc1ccc(-c2cccc(-c3nc4ccc(C(F)(F)F)cc4[nH]3)c2)cc1`: the growth inhibition was 36% in assay [1] and 97% (active) in assay [4]. Moreover, the inhibition in assay [2] is 69% (active); in assay [3], 2%. Moreover, the outcome in assay [5], in assay [6], in assay [7] and in assay [8] was inactive.

For `CC(=O)N(C)C1CCN(Cc2ccc(-c3ccc(-c4nc5ccc(F)cc5[nH]4)s3)cc2)C1` (configuration not stated), the growth inhibition in assay [1] is 22%; in assay [4], 98% (active). The inhibition in assay [2] is 46%; in assay [3], 1%. Moreover, the result in assay [5], in assay [6], in assay [7] and in assay [8] was inactive.

Consider `Cc1nc2ccc(-c3nc4ccc(N)cc4[nH]3)cc2[nH]1`, for which the growth inhibition is 80% (active) in assay [1] and 94% (active) in assay [4]. The inhibition in assay [2] was 6%; in assay [3], -5%. Besides, the outcome in assay [5], in assay [6], in assay [7] and in assay [8] was inactive.

`Cc1ccc2nc3c(cc(C(=O)NCc4ccccc4)c(=N)n3CCCn3ccnc3)c(=O)n2c1`: the results for the growth inhibition in assay [1] and in assay [4] were -1% and 93% (active), respectively. In addition, the inhibition was 10% in assay [2] and -3% in assay [3]. The outcome in assay [5], in assay [6], in assay [7] and in assay [8] was inactive.

Regarding `Cc1nc2nc(N)nc(N)c2c(C)c1Cc1ccc(C(F)(F)F)cc1`, the values for the growth inhibition in assay [1] and in assay [4] were 22% and 96% (active), respectively. Further, the results for the inhibition in assay [2] and in assay [3] were 57% (active) and -2%, respectively. Besides, the outcome in assay [5], in assay [6], in assay [7] and in assay [8] was inactive.

As for `Cc1cc(N(C)C)nc(Nc2ccc(NC(=O)COc3ccccc3)cc2)n1`, the growth inhibition is 67% (active) in assay [1] and 101% (active) in assay [4]. Besides, the inhibition was 15% in assay [2] and 3% in assay [3]. Further, the outcome in assay [5], in assay [6], in assay [7] and in assay [8] was inactive.

In the case of `COc1ccc(CN2CCC(CNCc3cccc(-c4ccccc4)c3)CC2)cc1`, the growth inhibition in assay [1] was 92% (active); in assay [4], 100% (active). Besides, the inhibition is 96% (active) in assay [2] and 2% in assay [3]. Moreover, the result in assay [5], in assay [6], in assay [7] and in assay [8] was inactive.

For the molecule `Cc1cccc2[nH]c(-c3ccc(-c4cccc(CN5CCN(c6ccncc6)CC5)c4)cc3)nc12`, the figures for the growth inhibition in assay [1] and in assay [4] were 99% (active) and 101% (active), respectively. Also, the inhibition in assay [2] is 50% (active); in assay [3], 7%. The result in assay [5], in assay [6], in assay [7] and in assay [8] was inactive.

Consider `Cn1nccc1C(=O)NCCNCc1cccc(-c2cccc(-c3nc4ccc(F)cc4[nH]3)c2)c1`, for which the results for the growth inhibition in assay [1] and in assay [4] were 7% and 100% (active), respectively. Further, the inhibition is 38% in assay [2] and 0% in assay [3]. Moreover, the outcome in assay [5], in assay [6], in assay [7] and in assay [8] was inactive.

Consider `Fc1ccc(Nc2ccnc3cc(I)ccc23)c(Cl)c1`, for which the values for the growth inhibition in assay [1] and in assay [4] were 24% and 95% (active), respectively. In addition, the inhibition is 35% in assay [2] and 1% in assay [3]. For the same molecule, the result in assay [5], in assay [6], in assay [7] and in assay [8] was inactive.

As for `Cc1cccc2[nH]c(-c3ccc(-c4ccc(CNCC(C)C)cc4)cc3)nc12`, the figures for the growth inhibition in assay [1] and in assay [4] were 90% (active) and 100% (active), respectively. Moreover, the results for the inhibition in assay [2] and in assay [3] were 14% and -1%, respectively. Besides, the result in assay [5], in assay [6], in assay [7] and in assay [8] was inactive.

For `Fc1ccc(NC(=S)NCCc2ccccc2)cc1`, the figures for the growth inhibition in assay [1] and in assay [4] were 0% and 99% (active), respectively. For the same molecule, the inhibition in assay [2] is -1%; in assay [3], 3%. In addition, the result in assay [5], in assay [6], in assay [7] and in assay [8] was inactive.

As for `CN1CCN(c2ccnc3cc4c(cc23)N(C(=O)Nc2ccc(-c3ccncc3)c3ccccc23)CC4)CC1`, the growth inhibition in assay [1] is 97% (active); in assay [4], 101% (active). The figures for the inhibition in assay [2] and in assay [3] were 10% and -2%, respectively. The result in assay [5], in assay [6], in assay [7] and in assay [8] was inactive.

Turning to `COc1ccc(CNc2cc(C)nc3sc4c(c23)CCC2(C4)OCCO2)cc1`, the growth inhibition in assay [1] was 2%; in assay [4], 96% (active). In addition, the inhibition is 4% in assay [2] and -7% in assay [3]. The result in assay [5], in assay [6], in assay [7] and in assay [8] was inactive.

As for `CC1CC1C(=O)NC1CCN(CC2(c3ccccc3)CCCCC2)CC1` (configuration not stated), the values for the growth inhibition in assay [1] and in assay [4] were 95% (active) and 97% (active), respectively. In addition, the inhibition in assay [2] was -1%; in assay [3], 0%. Further, the result in assay [5], in assay [6], in assay [7] and in assay [8] was inactive.
